Data as given in ChEMBL document CHEMBL3988442, “University of Dundee, Small-Polar-MMV Screening Library” (2021).
Among all 38,000 compounds or so, about 1,200 (3.2%) showed an effect of 50% or more. The median lay at about -58%. The full list was thinned out, with strong results kept by preference.

These molecules were tested on Plasmodium falciparum (assay: Calibr Malaria Delayed Death Assay SOP). Settings: concentration 4.99e-06 (unit not given; other assays of the set use mol/L).
Type: functional, organism-based
Design: scale not given: in the data most compounds retested in dose-response had high values

| SMILES | Percent Effect [%] |
| --- | --- |
| Cc1ccc(N2CCO[C@H]3CN(Cc4cccs4)C[C@H]32)nn1.O=C(O)C(F)(F)F.O=C(O)C(F)(F)F | -16.91 |
| O=C(NCC1CC1)c1cc2c(s1)CCN2c1ncccn1 | -131.9 |
| COc1ccnc(NC(Cc2ccccc2)C(N)=O)n1 (stereo not drawn) | -102.6 |
| COc1cccc(CC2CCCN2CC(N)=O)c1 (stereo not drawn) | -61.65 |
| CCn1ccnc1CN(C)c1cc(C2CCCNC2)nc(C)n1 (stereo not drawn) | -40.5 |
| CN(Cc1ccncc1)C1COC2(CCN(Cc3ccco3)CC2)C1.O=C(O)C(F)(F)F.O=C(O)C(F)(F)F.O=C(O)C(F)(F)F (stereo not drawn) | -70.95 |
| CN(C)S(=O)(=O)c1ccc2c(c1)N(Cc1ccccn1)CCC2 | -104.8 |
| Cc1ccsc1C(Cc1ccccc1)NC(=O)CSCC(N)=O (stereo not drawn) | -15.45 |
| COCC(O)CN(C)c1ccnc2ccc(Cl)cc12 (stereo not drawn) | -46.57 |
| FC(F)(F)c1cccc(C2(CNCc3ccncc3)CCOCC2)c1 | 48.98 |
| COc1cccc(C(c2c(C)n[nH]c2O)c2c(C)n[nH]c2O)c1OC | -4.815 |
| O=C(O)C(F)(F)F.O=S(=O)(C1CC1)N1CCO[C@H]2[C@@H](Oc3cccnc3)CC[C@@H]21 | -17.81 |
| CC(C)OCc1noc(C2CCCOC2)n1 (stereo not drawn) | -85.93 |
| C[C@@H](O)CNc1c(NCc2ccco2)c(=O)c1=O | -66.82 |
| Cc1nc2ccccc2nc1CN1CCOC(Cn2cccn2)C1 (stereo not drawn) | -57.9 |
| Cc1ccc(CC(=O)NCC(Cc2ccc(F)cc2)C(N)=O)cn1 (stereo not drawn) | -64.69 |
| CCN1CCC2(CC1)CC(COC)N(Cc1csc(C)n1)C2.O=C(O)C(F)(F)F.O=C(O)C(F)(F)F (stereo not drawn) | -25.47 |
| CN(C)CCN(C)C(=O)Cc1ccc2c(c1)OCCO2.O=C(O)CC(O)(CC(=O)O)C(=O)O | -18.25 |
| CCC(NCc1ccccc1)c1ccccc1OCC(=O)NC (stereo not drawn) | 63.6 |
| C=C(C)CNCC1(O)CCCN(Cc2ccc(F)c(F)c2)C1=O (stereo not drawn) | -91.62 |
| CCc1ccc(CN2C[C@@H]3OCCN(c4ccnc(N(C)C)n4)[C@@H]3C2)o1.O=C(O)C(F)(F)F | 5.976 |
| Cc1c(C(=O)N2CCCC(O)(CN(C)C)CC2)c2cc(O)ccc2n1C (stereo not drawn) | -101.4 |
| Cc1nc(C)n(C2CCCN(C(=O)CCc3ccccn3)C2)n1 (stereo not drawn) | -132.7 |
| CC1CCCN(c2ncc(C(=O)NCc3ccc(F)c(Cl)c3)c(N)n2)C1 (stereo not drawn) | -82.32 |
| NCC1CCN(c2nc(C3CCCC3)nc3c2CCNCC3)C1 (stereo not drawn) | 93.21 |
| CCC(c1ccc(F)cc1)N1CCn2c(CO)nnc2C1 (stereo not drawn) | -61.64 |

| SMILES | Percent Effect [%] |
| --- | --- |
| CSc1ccc(-c2nc(CN3CCC(CN)C3)c(C)o2)cc1 (stereo not drawn) | 88.32 |
| COc1ccc(CCC2CCCCN2)cc1OC (stereo not drawn) | -120.3 |
| COCCC1(CNC(=O)Nc2ccc(-n3nccn3)cc2)CCC1 | -17.2 |
| COc1coc(C(=O)Nc2nc(-c3ccccn3)cs2)cc1=O | 19.28 |
| COC(=O)COn1c(SC)nc2ccccc2c1=O | -26.25 |
| Fc1ccc(C2(CNCCc3cccs3)CCOC2)cc1 (stereo not drawn) | 43.71 |
| CCCn1ncc(CN2C[C@@H]3CCCN3C[C@H]2Cc2ccccc2)c1C | 55.8 |
| Cc1cc(NC(=O)CN2CCCC2c2noc(C(C)C)n2)no1 (stereo not drawn) | -88.6 |
| O=C(O)c1coc(COc2cccc3cnccc23)n1 | -75.43 |
| CCCN(C)CC1CCN(c2ncc(Br)cn2)C1 (stereo not drawn) | -74.37 |
| CCC(=O)N1CCC2(C=C(C(=O)N(C)C)c3ccccc32)CC1 | -96.59 |
| Cc1cccc(CN(C(=O)CCn2cncn2)C(C)C)c1 | -52.83 |
| CCC(CO)N(Cc1cccs1)C(=O)CNS(=O)(=O)c1cccs1 (stereo not drawn) | -105.8 |
| O=C(Nc1ccccn1)NC1CCN(c2ccccc2OC(F)F)C1 (stereo not drawn) | 9.794 |
| O=C(O)C(F)(F)F.O=C(O)C(F)(F)F.O=C(O)C(F)(F)F.c1cnc(N2CCN(C3CCC[C@@H]4CN(CC5CC5)C[C@H]34)CC2)nc1 (stereo partly drawn) | 48.04 |
| O=C(O)C(F)(F)F.O=S(=O)(C1CC1)N1C[C@H]2CCC[C@@]2(COCc2ccccn2)C1 | 2.137 |
| N#Cc1ccc(N2CCCC3(CCN(c4cccnc4)CC3)C2)cc1.O=C(O)C(F)(F)F | -71.51 |
| COc1cccc(CNC(=O)N2CCN(Cc3cc(C)on3)CC2)c1 | -21.77 |
| CCCc1n[nH]c(C2CN(C(=O)CCn3ccccc3=O)CCO2)n1 (stereo not drawn) | -67.64 |
| CC(C)c1nccn1-c1cncc(C2CCCN(C3CCCCC3)C2)n1 (stereo not drawn) | 18.59 |
| c1ccc(-c2cc(CN3C[C@@H]4CC[C@H](C3)N(CC3CCC3)C4)on2)cc1 | 88.08 |
| NS(=O)(=O)c1cnn(CCC(=O)N(C2CCCCC2)C2CC2)c1 | -77.61 |
| CNC(=O)c1ccc(C(=O)N2CCCC(n3ccnc3C)C2)cn1 (stereo not drawn) | -171.6 |
| Cc1ncsc1-c1nnc(C2CCN(Cc3ccccc3Cl)CC2)o1 | -108 |
| CCCc1cc(N2CCC(Cc3cccc(C(N)=O)c3)C2)nc(C)n1 (stereo not drawn) | -73.24 |
| CC(C)n1ccnc1C1CCCN(Cc2ccc(F)c(F)c2)C1 (stereo not drawn) | 8.859 |

| SMILES | Percent Effect [%] |
| --- | --- |
| COCCN1CCC2(CC1)CC(OCC1CC1)c1ccc(C)cc12 (stereo not drawn) | 40.12 |
| Fc1cnc(N2CCCC3(CCN(c4ncccn4)C3)C2)nc1 (stereo not drawn) | -118 |
| O=C(O)C(F)(F)F.O=C(O)C(F)(F)F.O=C(O)[C@]12CCCN(Cc3ccsc3)C[C@H]1CN(c1ccccn1)C2 | -252.9 |
| c1ccc(-c2nc3c(c(NCc4n[nH]c5c4CCC5)n2)CCNC3)cc1 | 89.28 |
| CCOC(=O)C(C)NC(=O)N1CCN(c2nc3ccccc3n2C)CC1 (stereo not drawn) | -114 |
| CCN(C)CC1CCN(C(=O)Nc2ccc(C)cc2)C1 (stereo not drawn) | -13.91 |
| CN1CCCC(CNC(=O)CN(C)S(=O)(=O)c2cccnc2)C1 (stereo not drawn) | -82.06 |
| CC(NC(=O)Cn1ccc2sccc2c1=O)c1ccccc1 (stereo not drawn) | -76.67 |
| Cc1cc(C)nc(N2CCCC(c3nccn3CCCN(C)C)C2)c1 (stereo not drawn) | 50.47 |
| CCN(C)S(=O)(=O)NCC1CCN(Cc2ccccc2F)C1 (stereo not drawn) | 42.63 |
| CSCCC(Nc1nc(C)cc(C)n1)C(=O)NC(C)(C)CO (stereo not drawn) | -11.3 |
| CCCc1nnc(N2CCN(c3ccccc3F)CC2)o1 | -72.7 |
| Cc1ccc(-n2cnnn2)cc1NCC(=O)Nc1cc(F)ccc1F | 71.46 |
| Clc1ccc(C2(CNC3=NCCN3)CCCCC2)cc1.I | 89.77 |
| Cc1cnn(CCNCC(O)c2ccc(F)c(F)c2)c1 (stereo not drawn) | 43.94 |
| CC(C)(C)OC(=O)N1CCN(C(=O)c2cnn3c2OCCC3)CC1 | -73.8 |
| CN1CCN(c2ccccc2NC(=O)NCC[S+](C)[O-])CC1 (stereo not drawn) | -127.8 |
| CC(C)OC[C@H]1CCC[C@]12CN(C(=O)C1CCOCC1)CCO2 | -62.83 |
| CC(C)(C)c1noc(CCC(=O)N2CCN(Cc3ccc(Cl)s3)CC2)n1 | -118.6 |
| Cc1ccc(O)c(CNc2cccc(CN3CCSCC3)c2)n1 | -16.46 |
| O=C1CC(c2ccc(C(=O)O)cc2)c2c(sc3c2CCCC3)N1 (stereo not drawn) | -5.696 |
| CN(C)[C@H]1CCN(c2ccnc(C(=O)NCc3ccco3)c2)C1 | -104.8 |
| CCN1CCCC(C)(C(=O)NCc2nccn2Cc2ccccc2)C1 (stereo not drawn) | 29.31 |
| CC(C)(C)c1cnc(CN(Cc2cccnc2)CC2CCCO2)o1 (stereo not drawn) | 21.12 |
| COCCN1CC[C@H](OC)[C@@H]1Cc1ccccc1.O=C(O)C(F)(F)F | 62.78 |
| Cc1cc(CN2CCC(C3CCN(Cc4cccnc4)CC3)C2)[nH]n1 (stereo not drawn) | 8.003 |

| SMILES | Percent Effect [%] |
| --- | --- |
| Cc1cccc(CNC2CCN(CCc3ccncc3)CC2)c1C | 75.22 |
| O=C(O)C(F)(F)F.O=C([C@@H]1CCO[C@@H]2CCN(Cc3cccs3)C[C@H]21)N1CCCCO1 | -36.32 |
| CC(NCCCc1cnn(C)c1)c1ccc(Cl)s1 (stereo not drawn) | 14.15 |
| Cc1ccc(CN(C)C(=O)CN2CCc3ccccc3C2)o1 | -48.11 |
| COc1ccc(CN(CCC#N)CCN2CCOCC2)cc1OC | -48.91 |
| CC(C)N1CCO[C@@H]2CN(S(=O)(=O)c3cccs3)CC[C@@H]2C1.O=C(O)C(F)(F)F | 50.24 |
| Cc1ccccc1SCC(=O)NC1CCC(O)CC1 (stereo not drawn) | -39.35 |
| CCC(=O)N1CCC2(CC1)CC(NC(=O)N(C)C)c1cc(C)ccc12 (stereo not drawn) | -96.24 |
| Cc1cc(C)c2cc(CNC(C)C)c3nn(C)c(=O)n3c2c1 | 20.42 |
| Cc1ccc(CCN[C@@H]2c3ccccc3C3(CCNCC3)[C@H]2O)s1 | 87.27 |
| CCc1ccc(-c2cc(C(F)(F)F)nc(N3CCC(N)CC3)n2)cc1 | 81.95 |
| O=C(CN1CCOc2ccc(Cl)cc21)NCCCn1ccnc1 | -34.55 |
| Cc1cc(C(=O)N(C)CCCn2cccn2)nc(N)n1 | -80.13 |
| O=C(c1ccccc1)N1CC[C@H]2C[C@H](c3nccs3)O[C@@H]2C1 | -4.41 |
| CN1CCCN(c2nccc(-c3c[nH]nc3-c3ccncc3)n2)CC1 | 65.32 |
| c1cnc(NCc2noc3c2CN(c2cnccn2)CC3)nc1 | -103.6 |
| CC(C)Cc1cc(-c2cc(-c3ccc[nH]3)nc(N)c2C#N)n[nH]1 | 60.25 |
| COCC(=O)NC1CC2(CCN(CCN(C)C)CC2)c2ccccc21 (stereo not drawn) | -44.07 |
| O=C(Nc1cccc(OCC(F)F)n1)c1ccncc1 | -44.55 |
| COc1cc(S(=O)(=O)N2CCc3cc(Br)ccc32)cc(C(=O)O)c1OC | -66.42 |
| CCc1ccc(OCC(O)CN2CCN(CCO)CC2)cc1.Cl.Cl (stereo not drawn) | -114.3 |
| c1cc(CN2CCCC2)ccc1CNc1cncc2nnnn12 | -34.44 |
| Cl.O=C1NC2(CCNCC2)CC1c1ccccc1 (stereo not drawn) | -140.8 |
| CCN1CCCC1CN(CCN(C)C)S(=O)(=O)c1cccc(C#N)c1 (stereo not drawn) | 58.76 |
| Cc1ccc(C(=O)Cc2c(Cl)nc3n(C)c(=O)n(C)c(=O)n23)cc1 | -11.12 |
